Measurements reported in PubChem BioAssay (NCI).
The panel holds about 79,000 compounds, 15% with a hit somewhere; the sample as a whole holds those more often. Cut-off read from the data, not from the text of the source: active = growth inhibition above about 70%; inactive = the rest.

Legend:
[1] = NCI Yeast Anticancer Drug Screen. Data for the rad50 strain (AID 155);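 note: 0% = growth of vehicle-only cultures of the same strain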; conditions: S. cerevisiae rad50 strain growth inhibition; at 50.0 µM; hits give high values
Procedure, shortened: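 Yeast carrying a defined DNA repair defect were exposed to test compounds, and growth was compared with vehicle-treated controls to give percent inhibition.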

[2] = NCI Yeast Anticancer Drug Screen. Data for the mec2-1 strain (AID 157); conditions: S. cerevisiae mec2-1 strain, at 50.0 µM, hits give high values
Procedure, shortened: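 Strain: mec2-1 (DNA repair/cell cycle alteration). Compound exposure, then growth measured; inhibition expressed relative to vehicle.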

[3] = NCI Yeast Anticancer Drug Screen. Data for the sgs1 mgt1 strain (AID 161);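 note: 0% = growth of cultures given vehicle only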; conditions: S. cerevisiae sgs1 mgt1 strain, at 50.0 µM, hits give high values
Procedure, shortened: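 Mutant yeast exposed to compound; growth scored against vehicle-only wells.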

[4] = NCI Yeast Anticancer Drug Screen. Data for the cln2 rad14 strain (AID 165);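 note: 0% = growth equal to vehicle treated cultures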; conditions: S. cerevisiae cln2 rad14 strain, at 50.0 µM, hits give high values
Procedure, shortened: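 Compounds are applied to the cln2 rad14 yeast strain, and growth is then compared with that of vehicle-treated cultures to give inhibition.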

[5] = NCI Yeast Anticancer Drug Screen. Data for the bub3 strain (AID 167); conditions: S. cerevisiae bub3 mutant strain, at 50.0 µM, hits give high values
Procedure, shortened: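 Compounds were applied to a genetically altered yeast strain carrying a cell-cycle control defect. Growth inhibition was scored against vehicle-treated controls.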

[6] = NCI Yeast Anticancer Drug Screen. Data for the mlh1 rad18 strain (AID 175); conditions: S. cerevisiae mlh1 rad18 strain growth inhibition; at 50.0 µM; hits give high values
Procedure, shortened: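 Read-out is yeast growth inhibition, calculated against vehicle-only controls. The compound was applied to a strain engineered with DNA damage repair alterations.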

Measured: growth inhibition

O=c1[nH]c(=O)n(CCCCOc2ccccc2)cc1-c1ccccc1
inactive: [1] 3.75% | [2] 10.2% | [3] 19.6% | [4] 0.7% | [5] 12.1% | [6] 5.9%

CC(C)CC(=O)c1ccc2ccccc2c1O
inactive: [1] -0.1% | [2] -17.1% | [3] 6.7% | [4] -12.2% | [5] -14.2% | [6] 5.95%

O=C([O-])c1cc(I)cc(I)c1[OH2+].O=C([O-])c1cc(I)cc(I)c1[OH2+].[Mn+2]
inactive: [1] -1.55% | [2] -19.4% | [3] -6.2% | [4] -23.7% | [5] -46% | [6] 5.8%

CC(O)CN1c2ccccc2Sc2ccc(Cl)cc21 (stereo not given)
inactive: [1] 19.2% | [2] 10.9% | [3] 3.35% | [4] 17.1% | [5] -4.9% | [6] 12.8%

O=S(=O)(O)c1cc(N=Nc2cc(S(=O)(=O)O)c3cccnc3c2O)ccc1/C=C/c1ccc(N=Nc2cc(S(=O)(=O)O)c3cccnc3c2O)cc1S(=O)(=O)O.[Na+].[Zn+2]
inactive: [1] -15.2% | [2] -8.65% | [3] -9.85% | [4] -75.6% | [5] -44% | [6] -86.7%

COc1ccc(OC)c(NCC(=O)Nn2cnc3ccc(S(=O)(=O)Nc4cc(OC)ccc4OC)cc3c2=O)c1
inactive: [1] 36.9% | [2] 12.7% | [3] 27.6% | [4] 20.9% | [5] 50.8% | [6] 37.1%

Nc1nc(SCc2ccccc2Cl)cc(C(=O)O)n1
inactive: [1] 31.6% | [2] 34.7% | [3] 47.2% | [4] 4.15% | [5] 44% | [6] 53%

CC1(C)CC(C)(O)N(CCc2ccccc2)C(=S)N1 (stereo not given)
inactive: [1] -6.55% | [2] 2.7% | [3] 8.8% | [4] -17.1% | [5] 5.15% | [6] 2.45%

COc1ccc(-c2csc(N)n2)cc1OC
inactive: [1] 2.15% | [2] -3.9% | [3] 4.4% | [4] -66.7% | [5] -10.4% | [6] 1.9%

O=C1c2ccccc2C(=CC=C2c3ccccc3Sc3ccccc32)c2ccccc21
inactive: [1] 11.9% | [2] 25.9% | [3] -35% | [4] 9.55% | [5] 24.2% | [6] -5.75%

Cc1cccc2c1Oc1ccccc1C2NC(=O)OCCCl (stereo not given)
inactive: [1] 1.8% | [2] 13.1% | [3] 8.7% | [4] -37% | [5] 0.85% | [6] 12.8%

CCOC(=O)C(C)(C)Oc1ccc2c(-c3ccc(Cl)cc3)cc(=O)oc2c1
inactive: [1] 9.05% | [2] -5.1% | [3] -2.5% | [4] 7.65% | [5] -11.9% | [6] 2.55%

Nc1c(Cl)cc(Cl)cc1C(=O)O
inactive: [1] -5.05% | [2] -10.5% | [3] 0.35% | [4] -28.7% | [5] -11.2% | [6] -16.1%

CC1(C)COC2(CC(C)(C)OC2(C)C)OC1
inactive: [1] -1.45% | [2] 0.8% | [3] -6% | [4] -40.8% | [5] -7.25% | [6] 14.8%

CCCCCCCCCCCCCCCCCC1(c2ccccc2)NC(=O)NC1=O (stereo not given)
inactive: [1] 9.5% | [2] 10.3% | [3] 30.5% | [4] 12.9% | [5] 5.8% | [6] -13.1%

O=C(O)CCc1ccc2c(c1)CC1(Cc3ccccc3C1)C2
inactive: [1] 26.1% | [2] 41.8% | [3] 61.2% | [4] 52.6% | [5] 48.1% | [6] 64%

CCN(CC)C(=O)CC1(O)CCCCC1
inactive: [1] -9.7% | [2] -11.2% | [3] -3.15% | [4] -9.65% | [5] 2.3% | [6] 4.2%

O=C(Nc1ccc(Cl)cc1)Nc1nnc2nc(C(C(=O)c3cccs3)c3nc4nnc(NC(=O)Nc5ccc(Cl)cc5)n4[nH]c3=O)c(=O)[nH]n12
inactive: [1] 1.55% | [2] 12.2% | [3] 0.1% | [4] 15.8% | [5] 0.05% | [6] -13.8%

Clc1ccc(-c2onc3ccc(Br)cc23)cc1
inactive: [1] -6.65% | [2] -12.3% | [3] -1.15% | [4] -17.9% | [5] -0.75% | [6] 8.5%

CN(C)c1ccc(SSc2ccc(N(C)C)cc2)cc1
inactive: [1] -6.9% | [2] -20.6% | [3] 3.2% | [4] -3.9% | [5] 6.55% | [6] 1.25%
